Values joined by “and” are separate entries in the source; they are usually repeats but may differ in a detail not shown here. Equal entries are not always repeated. Out of some 310,000 compounds screened, about 1,200 (0.39%) were called active. How the calls were made is not given here. Only a sample is shown. Measured potencies and affinities stand elsewhere.
Each compound was assayed against Large T antigen (Simian virus 40) (UniProt P03070) (assay: TAg ATPase/helicase activity blockers – biochemical (AID 1903)). Settings: SV40 large T antigen ATPase/helicase inhibition assay; at 20 µM; active compounds read high.
Sequence of Large T antigen (Simian virus 40) (P03070 whole entry, looked up): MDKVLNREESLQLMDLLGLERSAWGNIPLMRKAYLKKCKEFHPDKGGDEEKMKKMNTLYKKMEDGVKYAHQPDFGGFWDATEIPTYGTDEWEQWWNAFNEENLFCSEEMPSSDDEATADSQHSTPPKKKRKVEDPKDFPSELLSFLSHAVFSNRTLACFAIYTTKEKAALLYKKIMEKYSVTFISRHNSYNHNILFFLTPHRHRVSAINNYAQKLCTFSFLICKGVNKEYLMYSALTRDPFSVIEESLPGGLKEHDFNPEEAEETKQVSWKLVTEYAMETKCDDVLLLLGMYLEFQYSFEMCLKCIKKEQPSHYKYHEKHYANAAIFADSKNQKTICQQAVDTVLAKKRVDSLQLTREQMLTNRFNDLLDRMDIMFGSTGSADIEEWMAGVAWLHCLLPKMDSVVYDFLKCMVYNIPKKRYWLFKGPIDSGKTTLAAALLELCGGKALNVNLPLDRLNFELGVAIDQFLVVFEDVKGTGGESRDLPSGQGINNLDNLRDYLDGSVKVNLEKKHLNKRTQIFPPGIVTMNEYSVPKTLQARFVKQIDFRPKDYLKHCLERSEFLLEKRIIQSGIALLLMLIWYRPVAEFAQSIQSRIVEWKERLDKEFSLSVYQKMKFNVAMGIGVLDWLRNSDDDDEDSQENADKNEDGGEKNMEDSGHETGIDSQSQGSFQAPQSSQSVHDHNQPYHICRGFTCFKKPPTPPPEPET

inhibition, inactive:
CCc1c(C)nc(N)nc1Cl 10.9%
CCOC(=O)C(Sc1cc(C)nc(N)n1)C(C)=O (centres undefined) 7.31%
O=C1C=C(Nc2cccc(O)c2)CC(c2ccco2)C1 (centres undefined) 6.63%
O=C1C=C(Nc2ccc(Cl)cc2)CC(c2ccco2)C1 (centres undefined) 24.2%
COc1ccccc1-c1ocnc1C(=O)N1CCN(S(=O)(=O)c2ccc(NC(C)=O)cc2)CC1 4.74%
CCOC(=O)c1c(C)nc2ccccc2c1-c1ccccc1 5.96%
O=C(/C=C/Nc1ccccc1)c1ccccc1 10.3%
COc1ccc(N/C=C/C(=O)C(F)(F)F)cc1 9.63%
CN(C)c1ccc(N/C=C/C(=O)C(C)(C)C)cc1 27.8%
CN(C)c1ccc(N/C=C/C(=O)c2ccc(F)cc2)cc1 18.2%
Cc1ccc(-c2nn(-c3ccccc3)cc2C(N)=O)o1 1%
COc1ccc(CN2CCN(C(=O)CCC(=O)Nc3nnc(C(F)(F)F)s3)CC2)cc1F 25.2%
CCn1c(C)nc2cc(C(=O)N/N=C(\C)c3ccc(N4CCOCC4)cc3)ccc21 9.23%
Oc1c(CN2CCCC(C(F)(F)F)C2)cc(Cl)c2ccccc12 (centres undefined) 6.33%
O=C1[C@H]2CCCC[C@H]2C(=O)N1CCCCN1CCN(c2nsc3ccccc23)CC1 11.2%
COc1ccc(CN2C(=O)CSCC2=O)cc1OC 23.5%
CC1CCCN(S(=O)(=O)c2cnc[nH]2)C1 (centres undefined) 16.4%
CC(=O)c1ccc([N+](=O)[O-])c(CS(=O)(=O)c2ccc(Cl)cc2)c1 2.52%
Cc1ccc(S(=O)(=O)Cc2ccc([N+](=O)[O-])cc2)cc1 12.8%
C=CCNc1nc(-c2cc3ccccc3o2)cs1 16.7%
COc1ccc([C@@H]2CC=C(C(=O)O)[C@H](c3cccc(Cl)c3)N2S(=O)(=O)c2ccccc2C)cc1 20.5%
COc1ccc(-c2cc(=O)c3c(OC)c(OC)c(OC)c(OC)c3o2)cc1OC 8.13% and 2.63% and 16.4%
COc1ccc(-c2cc(=O)c3ccccc3o2)cc1 4.04%
COc1cc(-c2cc(=O)c3c(O)c(OC)c(OC)c(OC)c3o2)cc(OC)c1OC 1.45%
COc1cc(-c2cc(=O)c3c(O)cc(O)cc3o2)ccc1O 11.8%
Nc1nnc(-c2cccc([N+](=O)[O-])c2)o1 -0.81%
CCCCCCn1cc(C(=O)OCC)c(=O)c2cc(F)c(F)cc21 20.5%
CCC(C)C(NC(=O)C(N)CC(C)C)C(=O)NC(CCC(=O)OCc1ccccc1)C(N)=O (centres undefined) -6.23%
O=C(O)c1cc(NCc2cccs2)ccc1N1CCOCC1 16.1%
COC(=O)c1cc(NCc2cccs2)ccc1N1CCOCC1 36.1%
CC(=O)Nc1ccc(NCc2cccs2)cc1 15.1%
O=C(O)c1ccc(NCc2cccs2)cc1 5.7%
O=C(COC(=O)COc1ccccc1[N+](=O)[O-])Nc1ccc(S(=O)(=O)N2CCCCC2)cc1 9.97%
CC(=O)Nc1ccc(NC(=O)CSc2nnc(NC(=O)c3cccc(F)c3)s2)cc1 7.35%
COc1ccc(CC2(CO)COc3ccccc3C2=O)cc1 (centres undefined) 18%
CCn1c(SCC(=O)Nc2cc(OC)ccc2OC)nnc1C1CCCCC1 5.72%
CN(C)C(=O)COC(=O)c1cc(Cl)cc(Cl)c1N 7.1%
CCOC(=O)C1=C(CCc2ccccc2)NC(=O)NC1c1ccc(C#N)cc1 (centres undefined) 13.1%
O=C1C(Cl)=C(N2CCOCC2)C(=O)N1c1ccccc1F 11.2%
O=C(Nc1ccc(N2CCOCC2)cc1)C1CCN(S(=O)(=O)c2ccccc2F)CC1 13.6%
O=C1C(Cc2ccccc2)Nc2ncnc(N3CCOCC3)c2N1Cc1ccc(Cl)cc1 (centres undefined) 9.83%
COc1ccc(N=c2sc3ccccc3n2C)cc1 7.43%
Cn1c(=Nc2ccccc2)sc2ccccc21 -5.34%
CC1CCCCN1c1ncnc2ccccc12 (centres undefined) 0.555%
CC(C)OC(=O)Cc1nc2sc(-c3ccccc3)cc2c(=O)[nH]1 6.88%
CNCc1ccccc1Sc1ccc(O)c(O)c1 -1%
CCN(CC)Cc1ccccc1Sc1ccccc1 16.5%
CN(C)Cc1ccccc1Sc1ccc(Br)cc1 9.88%
CNCc1ccccc1Sc1cccc(O)c1 25.7%
CCC(C)C(NC(=O)c1ccc(Cl)cc1)C(=O)Nc1cccnc1 (centres undefined) -3.25%
CCOC(=O)c1c(NC(=O)CSc2nnnn2C)sc(CC)c1C 4.57%
O=C(N/C(=C/c1cccs1)C(=O)N1CCOCC1)c1ccccc1 6.38%
CN1CCN(c2nc(-c3ccccc3O)nc3ccccc23)CC1 3.42%
COc1ccc(Nc2nc(N3CCCC3)c3ccccc3n2)cc1 17.3%
COc1ccc(Nc2nc(N3CCCCC3)c3ccccc3n2)cc1 8.24%
Cc1ccc(Nc2nc(N3CCOCC3)c3ccccc3n2)cc1 6.59%
COc1ccc(OC)c(NC(=O)CSc2ccc(-c3ccco3)nn2)c1 11.7%
CC(C)(C)OC(=O)[C@H](Cc1ccccc1)NC(=O)c1nc[nH]c1C(=O)N1CCN(c2ccccc2)CC1 10.9%
Cc1cc(C(=O)NNC(=S)NCc2ccco2)n(C)n1 -6.03%
CC(=O)OCCCNc1cc(Sc2nc3ccccc3s2)c2nonc2c1[N+](=O)[O-] 22%
CCC(=O)OCCNc1cc(Sc2nc3ccccc3s2)c2nonc2c1[N+](=O)[O-] 10.9%
CC(C)C(=O)N1CCC(Cc2ccccc2)CC1 12.3%
COc1cc(Cl)c(S(=O)(=O)N2CCCC2)cc1Cl 17.9%
O=C1C=CC(=O)N1c1ccc(I)cc1Cl 8.61%

Source: PubChem BioAssay AID1903 (Southern Research Specialized Biocontainment Screening …, 2009)
